# From PubChem BioAssay
# AmpC detergent: qHTS Inhibitors of AmpC Beta-Lactamase (assay with detergent) | AmpC hydrolysis of nitrocefin, absorbance 480 nm, 0.01% Triton | AID 485294, 2010 | 0.041% of 370,000 active | P00811 | Potency, µM (top dose mostly 114 µM), inactives show top-dose activity change, negative = inhibition, usual class: inhibitors;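 note: potency is the fitted concentration of half-maximal effect; 0% = no-compound wells and -100% = no-enzyme wells; nearly all actives have a fitted effect of over 25% in size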
# Target sequence (P00811 whole entry, looked up): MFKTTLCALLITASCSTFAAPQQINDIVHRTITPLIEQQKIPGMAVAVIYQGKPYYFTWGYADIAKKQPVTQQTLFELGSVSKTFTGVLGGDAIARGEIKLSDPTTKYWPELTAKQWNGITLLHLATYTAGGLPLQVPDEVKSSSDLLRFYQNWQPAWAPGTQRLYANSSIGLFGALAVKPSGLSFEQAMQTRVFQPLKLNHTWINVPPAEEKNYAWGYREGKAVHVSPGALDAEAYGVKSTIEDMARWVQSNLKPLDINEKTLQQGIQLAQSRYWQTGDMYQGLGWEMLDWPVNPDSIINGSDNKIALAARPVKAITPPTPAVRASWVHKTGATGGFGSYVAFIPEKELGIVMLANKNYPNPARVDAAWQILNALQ
#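 20 mM phosphate pH 7.0 + 0.01% (detergent screen) or 0.0001% Triton X-100; 5.3 nM AmpC reagent; cpd preinc 15 min RT; nitrocefin (800 uM stock) to start; A480 q20 s × 4 min; Activity was normalised to no-enzyme and no-compound control wells.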
# AmpC inh no detg: qHTS Inhibitors of AmpC Beta-Lactamase (assay without detergent) | 0.52% of 330,000 active | P00811 | AID 485341, 2010 | Potency, µM (highest dose often 57.1 µM), inactives show top-dose activity change, negative = inhibition, usual class: inhibitors | AmpC nitrocefin hydrolysis, absorbance 480 nm, 0.0001% Triton;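 note: potency is the fitted concentration of half-maximal effect; plate controls were no compound for no effect and no enzyme for full effect; nearly all actives have a fitted effect of over 20% in size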
#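 20 mM phosphate pH 7.0 + 0.01% (detergent screen) or 0.0001% Triton X-100; 5.3 nM AmpC reagent; cpd preinc 15 min RT; nitrocefin (800 uM stock) to start; A480 q20 s × 4 min; Activity was normalised to no-enzyme and no-compound control wells.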
# Shiga toxin inh: A qHTS for Small Molecule Inhibitors of Shiga Toxin | Vero cells, Shiga toxin protein synthesis inhibition reporter | inhibition, % at 38.7 µM | 9.2% of 290,000 active | AID 2315, 2010; in the data active = inhibition mostly above about 28%, no sharp cut-off; inactive = mostly below about 43%; note: 0% is about no effect
# Cycloheximide cs: Cycloheximide Counterscreen for Small Molecule Inhibitors of Shiga Toxin | cell reporter, cycloheximide protein synthesis inhibition counterscreen | max response, % | 12% of 300,000 active; in the data active = max response mostly above about 13%, no sharp cut-off; inactive = mostly below about 14%; note: read at 38.3 µM for the half of the compounds with a filed dose; 0% is about no effect
# NS1 function inh: qHTS Assay for Inhibitors of Influenza NS1 Protein Function; 0.4% of 270,000 active; Potency, µM (doses to about 46.1 µM), inactives show top-dose activity, positive = more growth; calls by dose curve; note: potency is the fitted concentration of half-maximal effect; actives are rising curves; nearly all actives have a fitted effect of over 50% in size
#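 Compounds were scored for reversing the slow growth caused by influenza A NS1 in S. cerevisiae, measured by optical density at 600 nm. Assay medium contained 2% galactose at pH 6.0; NS1-free yeast of the same strain were the positive control.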
# Active calls of the source: *; ? = inconclusive; · = no result shown; + = active, no number. The sample as a whole holds a higher share of hits than the screen did. Unless noted, calls come from the whole dose curve; as a rule, active = well fitted curve in the direction sought with a large enough effect; inconclusive = small, poorly fitted or top-dose-only effect, or another doubt; inactive = no such curve, though single readings can be large; an effect the other way counts as inactive or inconclusive.
SMILES,AmpC detergent,AmpC inh no detg,Shiga toxin inh,Cycloheximide cs,NS1 function inh
CC(C)(C)C(=O)N1CCC(O)(CS(=O)(=O)Cc2ccccc2)CC1,-8%,-4%,-2,-3,·
CS(=O)c1ccccc1-c1nc(-c2ccc(Cl)cc2)no1 (configuration not stated),-9%,11%,66*,48*,·
Cc1ccc2oc(-c3cc(NC(=O)c4ccco4)ccc3Cl)nc2c1,14%,·,·,·,·
CSc1ccc(-c2cc(=O)c3ccccc3o2)cc1,0%,-2%,34*,40*,-22%
Cn1c(=O)[nH]c(=O)c2c1nc(CN1CCN(c3ccccc3F)CC1)n2Cc1ccc(F)cc1,1%,·,·,·,·
CC(C)C(OC(=O)c1ccccc1)c1nccc2ccccc12 (configuration not stated),-2%,22%,86*,49*,-39%
CCc1nc(-c2ccc(-c3ccc(OC)cc3)nc2OC)no1,4%,68%,+,40*,-8%
COc1cccc(C(=O)NCCSc2ccc(F)cc2)c1,?,-43%,57*,39*,·
N[C@@H](CCCC(=O)O)C(=O)O,·,·,·,·,-6%
CCCNc1nc(N)nc(-c2cc(Cl)ccc2OC)n1,-3%,-6%,-7,8,6%
Cc1cc(C)n2cc(COc3ccc4ccccc4c3)nc2n1,?,98%,66*,53*,1%
COc1ccc(-c2csc(Nc3cccnc3)n2)cc1OC,-12%,-13%,+,21,-7%
CCc1ccc(C2=NN(C(C)=O)C(c3ccco3)C2)cc1 (configuration not stated),2%,33%,79*,34*,-5%
CCOc1ccc(/C=N/Nc2ccc(Cl)nn2)c(O)c1,-1%,-18%,58*,7,4%
CCc1nnc(NC(=O)CC(CN(C)S(=O)(=O)c2ccccc2)c2ccccc2)s1 (configuration not stated),?,40µM*,-4,-3,-6%
Cc1c(C(=O)NCCCN2CCOCC2)oc2ccc(S(=O)(=O)N3CCOCC3)cc12,4%,-10%,-20,1,·
CCN(CC)C(=O)C1CCCN(c2ncnc3c2nc2n3CCCCC2)C1 (configuration not stated),16%,·,·,·,·
COc1ccc2cc(C(=O)N/N=C/c3sc4ccccc4c3O)ccc2c1,?,-30%,111*,52*,14%
Cc1cc(NC(=O)N2CCC(CN3CCCCCC3)CC2)ccc1Br,11%,·,·,·,·
CC(C)(CO)CNC(=O)CCc1nnc(C2(c3ccc(Cl)cc3)CCC2)o1,4%,92%,11,4,1%
Cc1ccc(NC(=O)C2CCCN(C(=O)c3cnn(-c4ccccc4)c3-n3cccc3)C2)cc1 (configuration not stated),-1%,·,·,·,·
O=C(CCCc1ccccc1)Nc1ccc2c(c1)OCCO2,-2%,-26%,66*,36*,-5%
O=C(/C=C/c1ccc(Cl)cc1)NC1CCS(=O)(=O)C1 (configuration not stated),2%,2%,12,-2,·
N#CCCN1CCN(C(=S)c2ccc(-c3cccc(Cl)c3)o2)CC1,-2%,80%,103*,45*,-14%
Cc1ccc2c(CC(=O)NC3=NCCS3)coc2c1,7%,-20%,58*,29*,-14%
SMILES,AmpC detergent,AmpC inh no detg,Shiga toxin inh,Cycloheximide cs,NS1 function inh
CC(=O)Nc1cccc(-c2cn3ccc(C)cc3n2)c1,-1%,-14%,89*,44*,1%
CCOC(=O)N1CCc2c(sc3c2c(=O)n(CCc2ccccc2)c(=O)n3Cc2ccc(F)cc2)C1,0%,·,·,·,·
CN(C)c1ccc(Nc2ccc([N+](=O)[O-])cn2)cc1,?,-18%,132*,34*,-25%
Cc1ccc(C)c(N(CC(=O)N2CCCC2)S(C)(=O)=O)c1,?,-1%,-6,-1,23%
C=C1CCN(C(CC(C)C)C(=O)NCc2ccc(Cl)cc2)S(=O)(=O)c2ccccc21 (configuration not stated),·,·,-9,-3,·
O=C(CN1C(=O)CCC1=O)c1ccc(-c2ccccc2)cc1,6%,11%,83*,63*,14%
